Experiment [1] is described as follows: qHTS assay to identify small molecule agonists of the RXR signaling pathway - cell viability counter screen (AID 1159529). Also: nearly all actives have a fitted effect of over 50% in size. Also: potency is read from the fitted curve at half-maximal effect. The note with it: RXR-alpha-bla HEK293T viability, CellTiter-Glo, 16 h; series mostly up to 76.8 µM. An outline of the steps: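 Compounds dissolved in DMSO were pinned onto HEK 293T cells carrying a beta-lactamase reporter under RXR-alpha control and incubated 16 hr. Cytotoxicity was then quantified by CellTiter-Glo luminescence.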

Experiment [2] is described as follows: qHTS assay to identify small molecule antagonists of the retinoid acid receptor (RAR) signaling pathway - cell viability counter screen (AID 1159551). Also: nearly all actives have a fitted effect of over 35% in size. As to conditions: C3RL4 cells viability, ATP luminescence (CellTiter-Glo), 6 h; series mostly up to 92.4 µM. An outline of the steps: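 Seed C3RL4 cells; next day add compound, then retinol to 1 uM final; incubate 6 h at 37 C; add CellTiter-Glo; read luminescence after 30 min at RT.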
Background: Quantitative high-throughput screening tests each substance at several concentrations.

Experiment [3] can be described thus: qHTS assay to identify small molecule antagonists of the retinoic acid receptor (RAR) signaling pathway (AID 1159552; also: nearly all actives have a fitted effect of over 50% in size; also: potency is read from the fitted curve at half-maximal effect). The note with it: C3RL4 RARE luciferase reporter, retinol-stimulated, 6 h; series mostly up to 92.4 µM. An outline of the steps:
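Test chemicals and DMSO controls were pin-transferred onto C3RL4 cells a day after seeding; retinol (1 uM final) followed at once. Luminescent reporter output was quantified after 6 hr of co-incubation and 30 min with detection reagent.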

Experiment [4] is described as follows: qHTS assay to identify small molecule agonists of the retinoic acid receptor (RAR) signaling pathway (AID 1159553). Also: potency is read from the fitted curve at half-maximal effect. As to conditions: C3RL4 RARE luciferase reporter, agonist, 6 h; activation: at 73.3 µM (top of the series) unless noted. The method, boiled down:
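Activation of retinol signaling was monitored via a RARE luciferase reporter in C3RL4 cells. After 6 hr compound treatment at 37 C, detection reagent was added for 30 min at room temperature before luminescence reading.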

Where “and” joins values, the source holds several entries; their conditions need not be identical. Equal values may be shown once. Results filed as inconclusive are left out. Where a structure was tested more than once in an assay, its records may differ in their call. Calls of active or inactive are those of the source. Calls follow the shape of the dose curve; as a rule, active = well fitted curve in the direction sought with a large enough effect in the repeat runs; inconclusive = weak or mixed curves; inactive = no such curve, though single readings can be large; an effect the other way counts as inactive or inconclusive.

As for `CC(C)N(C(=O)SCC(Cl)=C(Cl)Cl)C(C)C`, the Potency entry in experiment [1], in experiment [2], in experiment [3] and in experiment [4] was “inactive” throughout.
Regarding `c1ccc(N=Nc2ccccc2)cc1`, the Potency result in experiment [1], in experiment [2], in experiment [3] and in experiment [4] was “inactive” in each case.
In the case of `NNC(N)=S`, the Potency in experiment [1] was 18.1 µM (active). Further, the Potency entry in experiment [2] and in experiment [3] was “inactive” in each case.
For the molecule `c1nc[nH]n1`, the Potency result in experiment [1] and in experiment [2] was “inactive” throughout.
For the molecule `COP(=S)(OC)Oc1cc(Cl)c(Cl)cc1Cl`, the Potency result in experiment [1], in experiment [2], in experiment [3] and in experiment [4] was “inactive” throughout.
On to `CC(C)c1ccc(CO)cc1`, for which the Potency entry in experiment [1], in experiment [2], in experiment [3] and in experiment [4] was “inactive” each time.
With `O=C(O)C(F)(F)C(F)(F)C(F)(F)C(F)(F)C(F)(F)C(F)(F)C(F)(F)F`, the Potency result in experiment [1] and in experiment [2] was “inactive” throughout.
Turning to `Nc1c(Cl)cc([N+](=O)[O-])cc1Cl`, the Potency result in experiment [1], in experiment [2], in experiment [3] and in experiment [4] was “inactive” in each case.
For the molecule `CCOC(=O)C(C)OC(=O)c1cc(Oc2ccc(C(F)(F)F)cc2Cl)ccc1[N+](=O)[O-]` (stereo not given), the Potency result in experiment [1], in experiment [2], in experiment [3] and in experiment [4] was “inactive” in each case.
As to `C[C@]12CCC(=O)C[C@@H]1CC[C@@H]1[C@@H]2CC[C@]2(C)[C@@H](O)CC[C@@H]12`, the Potency result in experiment [1], in experiment [2] and in experiment [4] was “inactive” in each case. Moreover, in experiment [3], the Potency is 42.7 µM (active) and inactive.
Take `Oc1ccc(-c2ccccc2)cc1`: the Potency result in experiment [1], in experiment [2] and in experiment [3] was “inactive” in each case.
Consider `c1ccc(P(c2ccccc2)c2ccccc2)cc1`, for which the Potency entry in experiment [1] and in experiment [2] was “inactive” throughout.
With `c1ccc(-c2cccc(-c3ccccc3)c2)cc1`, the Potency entry in experiment [1], in experiment [2] and in experiment [3] was “inactive” in each case. In experiment [4], the Potency was 6.93 µM (active) and 4.86 µM (active).
`CCc1cccc(CC)c1N(COC)C(=O)CCl`: the Potency entry in experiment [1] and in experiment [2] was “inactive” each time.
Take `CCCCCCOC(=O)c1ccccc1C(=O)OCCCCCC`: the Potency entry in experiment [1], in experiment [2], in experiment [3] and in experiment [4] was “inactive” throughout.

Source of the values: PubChem BioAssay (Tox21).
